Records with an inconclusive call do not appear. The source made the active and inactive calls. The call rests on the fitted dose curve; in most records, active means well fitted curve in the direction sought with a large enough effect in the repeat runs; inconclusive means weak or mixed curves; inactive means no such curve, though single readings can be large; an effect the other way counts as inactive or inconclusive.
What was measured:
[1] = qHTS RealTime-Glo MT Cell Viability Assay in HepG2 cells - 40 hour (AID 1224870); further: nearly all actives have a fitted effect of over 50% in size
Summary of the method: (§1)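 Real-time viability: cells seeded at 600 per well together with NanoLuc and cell-permeant prosubstrate, compounds added after 5 h incubation. Luminescence tracked at 0, 8, 16, 24, 32 and 40 h of exposure.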

[2] = A CellTox Green Cytotoxicity Assay to monitor cytotoxicity in HEK293 cells - 40 hour (AID 1224871); further: nearly all actives have a fitted effect of over 45% in size
Summary of the method: (§2)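 Cells (HEK293, 600/well) and dye reagent are dispensed together. After 5 h at 37 C, 23 nL compound is pinned in. Plates stay at 37 C for 40 h with fluorescence read at 0h, 8h, 16h, 24h, 32h and 40h.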

[3] = qHTS RealTime-Glo MT Cell Viability Assay in HepG2 cells - 8 hour (AID 1224873); further: nearly all actives have a fitted effect of over 55% in size
Summary of the method: as §1

[4] = qHTS RealTime-Glo MT Cell Viability Assay in HEK293 cells - 40 hour (AID 1224874); details: RealTime-Glo luminescence; max response: stronger effect = lower value; further: nearly all actives have a fitted effect of over 50% in size
Summary of the method: (§3)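 Real-time viability in HEK293: signal arises when living cells convert a prosubstrate for NanoLuc in the medium, so luminescence tracks viable cell number. Compound (23 nL, DMSO) added 5 h post-seeding; kinetic reads at 0–40 h, 37 C.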

[5] = A CellTox Green Cytotoxicity Assay to monitor cytotoxicity in HEK293 cells - 24 hour (AID 1224875); further: series mostly up to about 77 µM; nearly all actives have a fitted effect of over 45% in size
Summary of the method: as §2

[6] = A CellTox Green Cytotoxicity Assay to monitor cytotoxicity in HepG2 cells - 16 hour (AID 1224876); further: nearly all actives have a fitted effect of over 45% in size
Summary of the method: (§4)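 Cells and non-lytic dye reagent are dispensed together (600 HepG2 cells/well) and incubated 5 h before DMSO compound transfer. Kinetic fluorescence is then recorded in the same wells during 40 h at 37 C.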

[7] = qHTS RealTime-Glo MT Cell Viability Assay in HepG2 cells - 32 hour (AID 1224877); further: nearly all actives have a fitted effect of over 55% in size
Summary of the method: (§5)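 HepG2 cells were seeded at 600 cells/well together with NanoLuc luciferase and a cell-permeant prosubstrate, preincubated 5 h at 37 C/5% CO2, then pin-dosed with compounds in DMSO. Nonlytic luminescence from viable cells was read at each time point.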

[8] = A CellTox Green Cytotoxicity Assay to monitor cytotoxicity in HepG2 cells - 24 hour (AID 1224878); further: nearly all actives have a fitted effect of over 45% in size
Summary of the method: as §4

[9] = A CellTox Green Cytotoxicity Assay to monitor cytotoxicity in HepG2 cells - 40 hour (AID 1224879); further: nearly all actives have a fitted effect of over 40% in size
Summary of the method: as §4

[10] = qHTS RealTime-Glo MT Cell Viability Assay in HEK293 cells - 0 hour (AID 1224880)
Summary of the method: as §3

[11] = A CellTox Green Cytotoxicity Assay to monitor cytotoxicity in HEK293 cells - 32 hour (AID 1224881); further: nearly all actives have a fitted effect of over 40% in size
Summary of the method: as §2

[12] = A CellTox Green Cytotoxicity Assay to monitor cytotoxicity in HepG2 cells - 0 hour (AID 1224882); further: nearly all actives have a fitted effect of over 35% in size
Summary of the method: as §4

[13] = A CellTox Green Cytotoxicity Assay to monitor cytotoxicity in HepG2 cells - 32 hour (AID 1224883); further: nearly all actives have a fitted effect of over 50% in size
Summary of the method: as §4

[14] = A CellTox Green Cytotoxicity Assay to monitor cytotoxicity in HEK293 cells - 8 hour (AID 1224884); further: nearly all actives have a fitted effect of over 35% in size
Summary of the method: as §2

[15] = qHTS RealTime-Glo MT Cell Viability Assay in HEK293 cells - 24 hour (AID 1224886); further: top concentration of the series differs between compounds; nearly all actives have a fitted effect of over 50% in size
Summary of the method: (§6)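 HEK293 cells were seeded at 600 cells/well together with NanoLuc luciferase and cell-permeant prosubstrate, preincubated 5 h at 37 C/5% CO2, then given compound in DMSO by pintool. Luminescence from viable-cell prosubstrate reduction was read repeatedly over 40 h.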

[16] = qHTS RealTime-Glo MT Cell Viability Assay in HEK293 cells - 8 hour (AID 1224887)
Summary of the method: as §3

[17] = A CellTox Green Cytotoxicity Assay to monitor cytotoxicity in HEK293 cells - 16 hour (AID 1224888); further: nearly all actives have a fitted effect of over 35% in size
Summary of the method: as §2

[18] = qHTS RealTime-Glo MT Cell Viability Assay in HepG2 cells - 0 hour (AID 1224889); further: nearly all actives have a fitted effect of over 50% in size
Summary of the method: as §5

[19] = qHTS RealTime-Glo MT Cell Viability Assay in HEK293 cells - 16 hour (AID 1224872)
Summary of the method: as §6

[20] = qHTS RealTime-Glo MT Cell Viability Assay in HepG2 cells - 16 hour (AID 1224885); further: nearly all actives have a fitted effect of over 50% in size
Summary of the method: as §5
On the % scale 0 is the no-effect control and ±100 the full control effect.

Cc1cnc(NS(=O)(=O)c2ccc(N)cc2)nc1
inactive: Potency [1] | Potency [2] | Potency [3] | max response [4] 2.61% | Potency [5] | Potency [6] | Potency [7] | Potency [8] | Potency [9] | Potency [10] | Potency [11] | Potency [12] | Potency [13] | Potency [14] | Potency [15] | Potency [16] | Potency [17] | Potency [18]

Nc1cc(=O)[nH]c(N)n1
inactive: Potency [1] | Potency [2] | Potency [19] | Potency [5] | Potency [6] | Potency [7] | Potency [8] | Potency [9] | Potency [10] | Potency [11] | Potency [12] | Potency [13] | Potency [14] | Potency [20] | Potency [15] | Potency [16] | Potency [17] | Potency [18]

NS(=O)(=O)c1cc(C(=O)NN2C[C@H]3[C@H]4CCC(C4)[C@H]3C2)ccc1Cl
inactive: Potency [1] | Potency [2] | Potency [19] | Potency [5] | Potency [6] | Potency [7] | Potency [8] | Potency [9] | Potency [10] | Potency [11] | Potency [12] | Potency [13] | Potency [14] | Potency [20] | Potency [15] | Potency [16] | Potency [17] | Potency [18]

C=CCS(=O)(=O)O
inactive: Potency [1] | Potency [2] | Potency [19] | Potency [5] | Potency [6] | Potency [9] | Potency [10] | Potency [11] | Potency [12] | Potency [13] | Potency [14] | Potency [15] | Potency [16] | Potency [17] | Potency [18]

N#Cc1ccc(C2CCCc3cncn32)cc1 (configuration not stated)
inactive: Potency [1] | Potency [2] | Potency [19] | max response [4] 8.46% | Potency [5] | Potency [6] | Potency [8] | Potency [9] | Potency [10] | Potency [12] | Potency [13] | Potency [14] | Potency [20] | Potency [16] | Potency [17] | Potency [18]

OC1CCCCC1c1ccccc1 (configuration not stated)
inactive: Potency [1] | Potency [2] | Potency [3] | max response [4] 3.62% | Potency [5] | Potency [6] | Potency [7] | Potency [9] | Potency [10] | Potency [12] | Potency [13] | Potency [14] | Potency [20] | Potency [15] | Potency [16] | Potency [17] | Potency [18]

COC(=O)CC(C)=O
inactive: Potency [1] | Potency [2] | Potency [19] | max response [4] 11.5% | Potency [6] | Potency [7] | Potency [8] | Potency [9] | Potency [10] | Potency [12] | Potency [13] | Potency [14] | Potency [20] | Potency [15] | Potency [16] | Potency [17] | Potency [18]

COc1ccc2c(c1)CCCC2=O
inactive: Potency [1] | Potency [2] | Potency [3] | max response [4] 0.353% | Potency [5] | Potency [6] | Potency [7] | Potency [8] | Potency [9] | Potency [10] | Potency [11] | Potency [12] | Potency [13] | Potency [14] | Potency [20] | Potency [15] | Potency [16] | Potency [17] | Potency [18]

CCOC(=O)c1cccc(N)c1
inactive: Potency [1] | Potency [2] | Potency [19] | Potency [6] | Potency [7] | Potency [8] | Potency [9] | Potency [10] | Potency [11] | Potency [12] | Potency [13] | Potency [14] | Potency [20] | Potency [15] | Potency [16] | Potency [17] | Potency [18]

c1ccc(CC2=NCCN2)cc1
inactive: Potency [1] | Potency [2] | Potency [3] | max response [4] -5.85% | Potency [5] | Potency [6] | Potency [7] | Potency [8] | Potency [9] | Potency [10] | Potency [11] | Potency [12] | Potency [13] | Potency [14] | Potency [20] | Potency [15] | Potency [16] | Potency [17] | Potency [18]

CC/C=C\CCOC(C)=O
inactive: Potency [1] | Potency [2] | Potency [19] | max response [4] -1.39% | Potency [5] | Potency [6] | Potency [8] | Potency [9] | Potency [10] | Potency [11] | Potency [12] | Potency [13] | Potency [14] | Potency [20] | Potency [15] | Potency [16] | Potency [17] | Potency [18]

C=CCCCCCCCCC=O
inactive: Potency [1] | Potency [2] | Potency [19] | Potency [5] | Potency [6] | Potency [7] | Potency [9] | Potency [10] | Potency [11] | Potency [12] | Potency [13] | Potency [14] | Potency [20] | Potency [15] | Potency [16] | Potency [17] | Potency [18]

CCCCOCCOCCOCCCC
inactive: Potency [1] | Potency [2] | Potency [3] | max response [4] 3.79% | Potency [5] | Potency [6] | Potency [7] | Potency [8] | Potency [9] | Potency [10] | Potency [11] | Potency [12] | Potency [13] | Potency [14] | Potency [15] | Potency [16] | Potency [17] | Potency [18]

Source: PubChem BioAssay (Tox21)
